Compounds without any hit were thinned out: in the full panel of roughly 79,000, 15% have a hit. The source made the active and inactive calls. Rule as the data show it: active = growth inhibition above about 70%; inactive = the rest.
Key:
[1] = NCI Yeast Anticancer Drug Screen. Data for the wt2 strain (AID 169);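 also: 0% = growth of vehicle-treated yeast cultures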; conditions: S. cerevisiae wt2 strain growth inhibition, hits give high values
Outline: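 Values express reduction in yeast growth under compound treatment, referenced to vehicle-treated cells.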

[2] = NCI Yeast Anticancer Drug Screen. Data for the mlh1 strain (AID 171);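 also: 0% = growth of vehicle-treated control cultures of the same strain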; conditions: S. cerevisiae mlh1 strain growth inhibition, hits give high values
Outline: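 Steps: expose the defined-mutant yeast strain to compound; expose a parallel culture to vehicle; measure growth; express compound effect as inhibition relative to the vehicle culture.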

[3] = NCI Yeast Anticancer Drug Screen. Data for the sgs1 strain (AID 173);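 also: 0% = growth of vehicle-only control cultures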; conditions: S. cerevisiae sgs1 mutant, hits give high values
Outline: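 Treat defined-mutant yeast with compound; measure growth; calculate inhibition relative to vehicle-treated cells.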

[4] = NCI Yeast Anticancer Drug Screen. Data for the mlh1 rad18 strain (AID 175); conditions: S. cerevisiae mlh1 rad18 strain growth inhibition, hits give high values
Outline: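 Test agents were incubated with a yeast strain of defined genotype (DNA damage repair defect). Inhibition of growth was derived by comparison with vehicle-exposed cultures.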

[5] = NCI Yeast Anticancer Drug Screen. Data for the rad18 strain (AID 177); conditions: S. cerevisiae rad18 mutant growth inhibition, hits give high values
Outline: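 A genetically defined yeast mutant impaired in DNA damage repair was treated with test compounds, then its growth was measured against cultures receiving vehicle alone.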

[6] = NCI Yeast Anticancer Drug Screen. Data for the rad52 strain (AID 147);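 also: 0% = growth of vehicle-treated control cultures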; conditions: S. cerevisiae rad52 mutant growth inhibition, hits give high values
Outline: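 Screen used a yeast mutant impaired in DNA repair. After compound exposure, growth was measured. Values reflect inhibition compared with vehicle-treated cells.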

[7] = NCI Yeast Anticancer Drug Screen. Data for the wt1 strain (AID 149);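 also: 0% = growth of vehicle-treated wt1 cultures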; conditions: S. cerevisiae wt1 strain (SPY 50644) growth inhibition, hits give high values
Outline: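 Vehicle-normalised growth inhibition; strain wt1; compound exposure.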

[8] = NCI Yeast Anticancer Drug Screen. Data for the rad50EPP+ strain (AID 151);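 also: 0% = growth of vehicle-treated control cultures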; conditions: S. cerevisiae rad50 mutant strain, hits give high values
Outline: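 Exposing the rad50EPP+ strain to each compound, growth was compared with vehicle-only cultures to give inhibition.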

[9] = NCI Yeast Anticancer Drug Screen. Data for the mgt1 strain (AID 153); conditions: S. cerevisiae mgt1 mutant growth inhibition, hits give high values
Outline: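 Genetically defined yeast (mgt1) treated with compound; inhibition of growth expressed against vehicle-treated controls.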

[10] = NCI Yeast Anticancer Drug Screen. Data for the rad50 strain (AID 155);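 also: 0% = growth of vehicle-only cultures of the same strain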; conditions: S. cerevisiae rad50 strain growth inhibition, hits give high values
Outline: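 A DNA repair-deficient yeast mutant serves as the test organism; compound-induced growth inhibition is calculated against vehicle-treated cells.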

[11] = NCI Yeast Anticancer Drug Screen. Data for the mec2-1 strain (AID 157); conditions: S. cerevisiae mec2-1 strain, hits give high values
Outline: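 Readout is yeast growth inhibition, normalised to vehicle-treated controls, in the mec2-1 strain exposed to compound.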

[12] = NCI Yeast Anticancer Drug Screen. Data for the rad14 strain (AID 159);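 also: 0% = growth of vehicle-treated control cultures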; conditions: S. cerevisiae rad14 strain growth inhibition, hits give high values
Outline: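 Vehicle-treated cultures served as the baseline for growth inhibition of a DNA repair-mutant yeast strain exposed to each compound.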

[13] = NCI Yeast Anticancer Drug Screen. Data for the sgs1 mgt1 strain (AID 161);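 also: 0% = growth of cultures given vehicle only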; conditions: S. cerevisiae sgs1 mgt1 strain, hits give high values
Outline: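 Percent growth inhibition was derived by comparing compound-exposed mutant yeast with vehicle-exposed cultures. The strain carries alterations in DNA damage repair.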

[14] = NCI Yeast Anticancer Drug Screen. Data for the CLN2oe strain (AID 163);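 also: 0% = growth of vehicle-only control cultures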; conditions: S. cerevisiae CLN2oe strain, hits give high values
Outline: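 Values reflect how much compound exposure reduced yeast growth, referenced to vehicle-exposed cells. Assay organism is a strain with a defined genetic change affecting cell-cycle control.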

[15] = NCI Yeast Anticancer Drug Screen. Data for the cln2 rad14 strain (AID 165);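 also: 0% = growth equal to vehicle treated cultures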; conditions: S. cerevisiae cln2 rad14 strain, hits give high values
Outline: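 Relative to vehicle controls, growth inhibition of compound-treated cln2 rad14 yeast was recorded.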

[16] = NCI Yeast Anticancer Drug Screen. Data for the bub3 strain (AID 167); conditions: S. cerevisiae bub3 mutant strain, hits give high values
Outline: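 Inhibition values come from growth of compound-treated mutant yeast normalised to vehicle-treated controls.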

[17] = at 5.0 µM (retest, dose inferred, filed as 0.5)
[18] = at 50.0 µM (retest, dose inferred, filed as 5.0)

Measured: growth inhibition

COc1ccc(NC(=S)N/N=C(\c2ccccc2)c2ccccn2)cc1
active: [1]; at 100.0 µM 96% | [2]; at 100.0 µM 94% | [3]; at 100.0 µM 97% | [4]; [18] 90% | [4]; at 50.0 µM 83.7% | [5]; at 100.0 µM 95%
inactive: [1]; at 1.2 µM -4% | [1]; at 3.7 µM -4% | [1]; at 11.0 µM -3% | [1]; at 33.0 µM 53% | [2]; at 1.2 µM -4% | [2]; at 3.7 µM -4% | [2]; at 11.0 µM -2% | [2]; at 33.0 µM 60% | [3]; at 1.2 µM -5% | [3]; at 3.7 µM -4% | [3]; at 11.0 µM 0% | [3]; at 33.0 µM 52% | [4]; [17] 55% | [5]; at 1.2 µM -3% | [5]; at 3.7 µM 0% | [5]; at 11.0 µM -2% | [5]; at 33.0 µM 51%

CC(/C=C/c1ccc(Cl)cc1)=N\NC(=S)NCC(C)C
active: [13]; [18] 72% | [13]; at 50.0 µM 77.8% | [16]; at 50.0 µM 85.4% | [4]; at 50.0 µM 77.3%
inactive: [6]; at 1.2 µM -1% | [6]; at 3.7 µM -4% | [6]; at 11.0 µM 4% | [6]; at 33.0 µM 5% | [6]; at 100.0 µM 33% | [7]; at 1.2 µM -2% | [7]; at 3.7 µM -5% | [7]; at 11.0 µM 1% | [7]; at 33.0 µM -1% | [7]; at 100.0 µM 21% | [8]; at 1.2 µM -3% | [8]; at 3.7 µM -5% | [8]; at 11.0 µM 10% | [8]; at 33.0 µM 12% | [8]; at 100.0 µM 28% | [9]; at 1.2 µM -6% | [9]; at 3.7 µM -2% | [9]; at 11.0 µM -4% | [9]; at 33.0 µM 8% | [9]; at 100.0 µM 35% | [10]; at 1.2 µM -1% | [10]; at 3.7 µM 1% | [10]; [17] 1% | [10]; at 11.0 µM 4% | [10]; at 33.0 µM 11% | [10]; [18] 42% | [10]; at 50.0 µM 39.8% | [10]; at 100.0 µM 34% | [11]; at 1.2 µM -2% | [11]; at 3.7 µM -3% | [11]; [17] -9% | [11]; at 11.0 µM -4% | [11]; at 33.0 µM -1% | [11]; [18] 7% | [11]; at 50.0 µM 66.7% | [11]; at 100.0 µM 30% | [12]; at 1.2 µM 1% | [12]; at 3.7 µM -1% | [12]; at 11.0 µM -2% | [12]; at 33.0 µM 5% | [12]; at 100.0 µM 24% | [13]; [17] 46% | [14]; at 1.2 µM 0% | [14]; at 3.7 µM -8% | [14]; at 11.0 µM -8% | [14]; at 33.0 µM 5% | [14]; at 100.0 µM 28% | [15]; [17] 3% | [15]; [18] 37% | [15]; at 50.0 µM 17.6% | [16]; at 1.2 µM -1% | [16]; at 3.7 µM -1% | [16]; [17] 27% | [16]; at 11.0 µM -6% | [16]; at 33.0 µM 5% | [16]; [18] 68% | [16]; at 100.0 µM 37% | [1]; at 1.2 µM -7% | [1]; at 3.7 µM -5% | [1]; at 11.0 µM -12% | [1]; at 33.0 µM -2% | [1]; at 100.0 µM 24% | [2]; at 1.2 µM -3% | [2]; at 3.7 µM -5% | [2]; at 11.0 µM -3% | [2]; at 33.0 µM 7% | [2]; at 100.0 µM 36% | [3]; at 1.2 µM -13% | [3]; at 3.7 µM -8% | [3]; at 11.0 µM -6% | [3]; at 33.0 µM 7% | [3]; at 100.0 µM 34% | [4]; [17] 32% | [4]; [18] 64% | [5]; at 1.2 µM -7% | [5]; at 3.7 µM -4% | [5]; at 11.0 µM -1% | [5]; at 33.0 µM 3% | [5]; at 100.0 µM 32%

Cc1ccc(NC(=O)/C(Cl)=C(\Cl)C(=O)O)cc1C
inactive: [6]; at 1.2 µM 2% | [6]; at 3.7 µM 7% | [6]; at 11.0 µM 42% | [7]; at 1.2 µM -2% | [7]; at 3.7 µM -3% | [7]; at 11.0 µM 2% | [8]; at 1.2 µM 6% | [8]; at 3.7 µM 16% | [9]; at 1.2 µM 4% | [9]; at 3.7 µM 7% | [9]; at 11.0 µM 22% | [10]; at 1.2 µM 2% | [10]; at 3.7 µM 7% | [10]; [17] 13% | [10]; at 11.0 µM 38% | [11]; at 1.2 µM 6% | [11]; at 3.7 µM 10% | [11]; [17] 15% | [11]; at 11.0 µM 24% | [12]; at 1.2 µM 3% | [12]; at 3.7 µM 6% | [12]; at 11.0 µM 26% | [13]; [17] 21% | [14]; at 1.2 µM 3% | [14]; at 3.7 µM 4% | [14]; at 11.0 µM 13% | [15]; [17] 8% | [16]; at 1.2 µM 7% | [16]; at 3.7 µM 5% | [16]; [17] 21% | [16]; at 11.0 µM 20% | [1]; at 1.2 µM 0% | [1]; at 3.7 µM 2% | [1]; at 11.0 µM 11% | [2]; at 1.2 µM 1% | [2]; at 3.7 µM 4% | [2]; at 11.0 µM 12% | [3]; at 1.2 µM 1% | [3]; at 3.7 µM 6% | [3]; at 11.0 µM 29% | [4]; [17] 16% | [5]; at 1.2 µM 0% | [5]; at 3.7 µM 3% | [5]; at 11.0 µM 24%
active: [6]; at 33.0 µM 99% | [6]; at 100.0 µM 99% | [7]; at 33.0 µM 88% | [7]; at 100.0 µM 98% | [8]; at 11.0 µM 77% | [8]; at 33.0 µM 99% | [8]; at 100.0 µM 99% | [9]; at 33.0 µM 99% | [9]; at 100.0 µM 99% | [10]; at 33.0 µM 99% | [10]; [18] 99% | [10]; at 50.0 µM 99.2% | [10]; at 100.0 µM 98% | [11]; at 33.0 µM 99% | [11]; [18] 100% | [11]; at 50.0 µM 99.5% | [11]; at 100.0 µM 99% | [12]; at 33.0 µM 99% | [12]; at 100.0 µM 99% | [13]; [18] 100% | [13]; at 50.0 µM 99.5% | [14]; at 33.0 µM 96% | [14]; at 100.0 µM 99% | [15]; [18] 99% | [15]; at 50.0 µM 72% | [16]; at 33.0 µM 99% | [16]; [18] 99% | [16]; at 50.0 µM 99.5% | [16]; at 100.0 µM 99% | [1]; at 33.0 µM 97% | [1]; at 100.0 µM 99% | [2]; at 33.0 µM 96% | [2]; at 100.0 µM 99% | [3]; at 33.0 µM 99% | [3]; at 100.0 µM 99% | [4]; [18] 99% | [4]; at 50.0 µM 99.3% | [5]; at 33.0 µM 99% | [5]; at 100.0 µM 99%
